Results reported in PubChem BioAssay AID720504 (National Center for Advancing Translational Sciences (NCATS), 2013).
The whole screen tested about 360,000 compounds, of which about 10,000 (2.8%) were called active. About 4% were inconclusive and are not listed. Calls follow the shape of the dose curve; as a rule, active = well fitted inhibition curve with a large enough effect; inconclusive = small, poorly fitted or top-dose-only effect; inactive = flat fitted curve, though single readings scatter. The list comes from a sample in which actives are over-represented; it also holds similar structures and randomly drawn compounds.

What follows are compounds tested against Serine/threonine-protein kinase PLK1 (Homo sapiens) (UniProt P53350) (assay: qHTS for Inhibitors of PLK1-PDB (polo-like kinase 1 - polo-box domain): Primary Screen). Settings: Plk1 PBD binding of FITC phosphopeptide, fluorescence polarization.
% is scaled to controls: 0 for no effect and ±100 for the full control effect; potency is read from the fitted curve at half-maximal effect.
Also: nearly all actives have a fitted effect of over 65% in size.
For Max response, negative = inhibition in this document: series mostly up to about 57 µM.

Chain of Serine/threonine-protein kinase PLK1 (Homo sapiens) (P53350 whole entry, looked up, the tested form may be a part): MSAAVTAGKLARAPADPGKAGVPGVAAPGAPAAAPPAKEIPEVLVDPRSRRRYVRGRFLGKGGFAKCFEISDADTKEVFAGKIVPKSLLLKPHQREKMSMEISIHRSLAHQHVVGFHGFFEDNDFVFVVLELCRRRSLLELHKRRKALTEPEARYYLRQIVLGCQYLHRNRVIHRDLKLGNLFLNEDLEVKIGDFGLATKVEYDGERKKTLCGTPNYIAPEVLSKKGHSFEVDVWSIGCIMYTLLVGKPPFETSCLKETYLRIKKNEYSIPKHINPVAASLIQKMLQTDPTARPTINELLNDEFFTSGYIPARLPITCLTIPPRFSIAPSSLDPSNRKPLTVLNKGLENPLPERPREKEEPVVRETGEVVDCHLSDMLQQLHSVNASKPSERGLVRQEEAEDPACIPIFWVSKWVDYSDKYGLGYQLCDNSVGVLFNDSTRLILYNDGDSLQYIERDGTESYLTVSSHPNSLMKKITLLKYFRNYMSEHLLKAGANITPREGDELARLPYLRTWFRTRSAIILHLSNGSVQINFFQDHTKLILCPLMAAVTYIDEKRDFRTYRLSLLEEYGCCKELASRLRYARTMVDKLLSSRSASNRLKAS

Max response, negative = inhibition, inactive:
Cc1ccc(S(=O)(=O)N[C@H]2CCC[C@@H]2O)cc1 -13.6%
O=C(Nc1ccccc1-c1nnn(CC(=O)N2CCN(c3ccccc3)CC2)n1)c1cccs1 -6.64%
COc1ccc(C(C)(NC(C)=O)c2nc(-c3ccc(S(C)(=O)=O)cc3)cs2)cc1 (stereo not given) 0.405%
CN(C)C1CN(Cc2cn(Cc3ccccc3)nn2)S(=O)(=O)C1 (stereo not given) -9.56%
CC(=O)Nc1cccc(-c2cc3nc(NCc4cccnc4)n(C)c(=O)c3s2)c1 -0.405%
CC(C)C[C@H]1CNC(=O)C(=O)N1C[C@@H]1CCCN1C[C@H](Cc1ccccc1)N1C[C@H](CC(C)C)N(CC2CCCCCC2)C(=O)C1=O 2.6%
CC(=O)c1ccc(-c2cnc3c(NC=O)cc(-c4cccc(NS(C)(=O)=O)c4)cn23)cc1 2.12%
COc1cccc(OC)c1C(=O)N1CCN(Cc2ccccc2F)CC1 -14.6%
CSc1ncnc2c1ncn2CCCNCC1CCCCC1 2.12%
COc1ccccc1NC(=O)[C@H](COCc1ccccc1)NC(=O)OC(C)(C)C -12.1%
COc1ccccc1N1CCN(c2nc(C)cc(=O)[nH]2)CC1 -12.7%
Cc1ccccc1CSc1nnc(-c2ccccc2)c(=O)[nH]1 -22.2%
Cc1cccc(NC(=O)CSC(N)=O)c1C -17.1%
CCCn1c(=N)n(CC(=O)c2ccc(Cl)c(Cl)c2)c2ccccc21 -14%
CC(C)(C)N1C(=O)c2c(C(=O)OCc3ccccc3)[nH]c(-c3ccccc3)c2C1=O -11.2%
CCN(CC)S(=O)(=O)c1cccc(NC(=O)c2ccc(S(=O)(=O)N3CCCC3)cc2)c1 2.45%
O=C(NCC(F)(F)F)c1ccc(S(=O)(=O)NCCc2ccc3c(c2)OCCO3)cc1 -0.767%
O=C(CN1CCN(c2ccccn2)CC1)Nc1ccc(Br)cc1 -15.1%
COc1ccc(CCNC(=O)COC(=O)c2cc(=O)c3ccccc3o2)cc1 -2.93%
C[C@H](CO)N1C[C@H](C)[C@@H](CN(C)C(=O)C2CCCCC2)OCc2cnnn2CCCC1=O -18.4%
O=C(NCc1cccnc1)c1cc(C2CCCN(C(=O)CCCc3ccccc3)C2)on1 (stereo not given) 7.06%
CC(C)CCN1CCN(Cc2ccc(C(F)(F)F)cc2)CC1CCO (stereo not given) 4.35%
COc1cc(C(O)c2nc(-c3cccc(C(=O)O)c3)cs2)ccc1F (stereo not given) 2.95%
CC1(C)OC(=O)C2=C(C[C@@H](C3CCCCC3)O[C@@H]2c2ccc(Cl)cc2)O1 -3.8%
N#Cc1cccc(NC(=O)c2cc(C3CCCCN3C(=O)CCc3ccccc3)on2)c1 (stereo not given) 4.56%
COc1ccc(CN2C(=O)C(CC(=O)NCCN3CCOCC3)CC(C(=O)N(C(C)C)C(C)C)=C2C)cc1 (stereo not given) 4.68%
O=C(COC(=O)Cc1ccc(Cl)cc1Cl)NCc1ccco1 -7.73%
CNc1cnc(-c2cc(OC)c(OC)c(OC)c2)cn1 -14%
CC(Sc1nnc(COc2ccccc2)n1-c1ccccc1)C(=O)O (stereo not given) -5.44%
O=C(C[C@H]1C[C@@H]2c3cc(NC(=O)C4CCC4)ccc3O[C@@H]2[C@H](CO)O1)NC1CCCCC1 -5.12%
CN(CCc1ccccn1)C(=O)c1ccc(OC2CCN(Cc3ccccn3)CC2)cc1 5.54%
COc1ccc(CNC(=O)CCn2cccc2)cc1 1.6%
CCC(CC)c1nnc(NC(=O)C2=COCCO2)s1 -0.0349%
CCOC(=O)c1ccn(S(=O)(=O)c2ccc(C)cc2)c1-c1ccccc1 -3.65%
COC(=O)c1cccc(N2C(=O)C3C4C=CC(CC4)C3C2=O)c1 (stereo not given) -4.67%
COc1ccc(-n2nc3c(N4CCC(C(=O)NCc5ccccc5)CC4)nnc(C)c3c2C)cc1 -9.59%
COc1cccc(Nc2nnc(SCC(=O)N3CC(C)OC(C)C3)s2)c1 (stereo not given) 1.98%
Nc1nc(SCC(=O)Nc2ccc(Cl)c([N+](=O)[O-])c2)n[nH]1 -3.6%
CC(=O)c1sc(N/N=C/c2ccc(C(C)C)cc2)nc1C 11.6%
OC[C@@H]1CN(Cc2ccncc2)C[C@H](n2cnc3c(N4CCN(c5ccccc5)CC4)ncnc32)O1 -12.1%
Cc1ccc(F)c(S(=O)(=O)NC(=O)C2(C)CCN2C(=O)c2ccco2)c1 (stereo not given) -2.63%
O=C(c1ccc(S(=O)(=O)c2ccccc2)cc1)N1CCCCCC1 -6.16%
Cc1c(C(=O)NCc2ccc(C#N)cc2)sc(=O)n1Cc1ccc(C(=O)N(C)C)cc1 -10.6%
CC(=O)Nc1cccc(-c2cc(NC(C)=O)c3ncc(-c4ccccc4)n3c2)c1 -16.7%
CCOc1ccc(C2/C(=C(/O)c3ccc4c(c3)CC(C)O4)C(=O)C(=O)N2CCCn2ccnc2)cc1 (stereo not given) -16.9%
CN(C)S(=O)(=O)c1ccc2oc(SCC(=O)Nc3ccccc3F)nc2c1 -21.2%
C[C@H]1CN([C@@H](C)CO)C(=O)c2cc(C3=CCCCC3)cnc2O[C@@H]1CN(C)C(=O)Cc1ccccc1 -26.3%
C[C@H]1Cn2cnc(C(=O)N[C@@H](Cc3c[nH]c4ccccc34)C(=O)OC(C)(C)C)c2C(=O)N1 -0.575%
COc1cccc(NC(=O)C2(C)CCN2C(=O)CCC2CCCC2)c1 (stereo not given) 1.49%
CSc1ccc(CN2CCC2(C)C(=O)Nc2ccc(C)c(O)c2)cc1 (stereo not given) 4.93%
CCN(CC(=O)Nc1cccc(S(=O)(=O)N2CCCCC2)c1)Cc1ccccc1 1.36%
Cc1ccc([C@H]2C[C@H](O)[C@@H](n3cc(COC(=O)c4ccccc4)nn3)CN2C(=O)C2CCCCC2)cc1 -1.5%
COc1ccc(C2C(C#N)=C(/N=C/N3CCOCC3)OC3=C2C(=O)CC(C)(C)C3)cc1OC (stereo not given) -6.22%
CCN=C1SC(CC(=O)Nc2ccc(C)cc2)C(=O)N1CC (stereo not given) -1.27%
CCCCn1c(SCC(=O)NCCc2ccc(OC)c(OC)c2)nc2c1c(=O)n(C)c(=O)n2C -1.04%
COc1ccc(NC(=O)CN2C(=O)NC(C)(c3ccccc3)C2=O)cn1 (stereo not given) 2.84%
CC(C)C[C@H]1CN([C@@H](Cc2ccccc2)CN2CCC[C@@H]2CN2C(=O)C(=O)NC[C@@H]2Cc2ccc(O)cc2)C(=O)C(=O)N1CCc1ccccc1 0.344%
CC1(C(=O)NCc2ccc(F)c(F)c2)Cc2c(-c3ccc4c(c3)OCO4)ccnc2O1 (stereo not given) 5.1%
COc1ccc(S(=O)(=O)N(C)C[C@H]2OCc3cnnn3CCCC(=O)N([C@H](C)CO)C[C@H]2C)cc1 -13.3%
CCn1c(SCC(=O)Nc2ccc(S(=O)(=O)Nc3onc(C)c3C)cc2)nnc1-c1ccccc1 3.27%
CSc1ncnc2c1ncn2CCCNCc1cccs1 -6.17%
COc1cccc(-c2ccc3c(c2)N(Cc2ccccc2OC)C(=O)C(C)S3)c1 (stereo not given) 0.113%
CC1(C(=O)NS(=O)(=O)c2ccccc2)CCN1C(=O)c1ccccc1 (stereo not given) -4.3%
COc1cc(C(=O)N2CCOC23CCN(Cc2ccccc2)CC3)cc(OC)c1OC 1.8%
C[C@@H]1CC2=C(C(=O)OC(C)(C)O2)[C@@H](C2CC2)O1 -2.71%
COc1ccc(OC)c(CN2C(=O)CCC2(C)c2nnnn2Cc2ccccc2)c1 (stereo not given) -0.666%
O=C(Cc1ccc([N+](=O)[O-])cc1)NCCS(=O)(=O)N1CCN(c2ccccc2)CC1 -7.66%
N#CCCC(C#N)(c1cccnc1)N1CCOCC1 (stereo not given) -8.09%

Potency, active:
Cc1c(CCC(=O)N[C@@H](CC(C)C)C(=O)O)c(=O)oc2c(C)c3oc4c(c3cc12)CCCC4 29.9 µM
C1=C(CCNc2ncnc3c2cnn3-c2ccccc2)CCCC1 3.36 µM
N#Cc1c(-c2ccccc2)cc(-c2ccccc2)nc1SCC(=O)O 21.2 µM
CCOC(=O)N1CCN(C(c2cccnc2)c2ccc3cccnc3c2O)CC1 (stereo not given) 5.97 µM
Cn1c(=O)c(C(=O)Nc2ncccn2)c(O)c2ccccc21 8.44 µM
CN(C)c1ccnc2sc(C(=O)c3ccccc3)c(N)c12 29.9 µM
CC(=O)N1CC[n+]2c(-c3ccc([N+](=O)[O-])cc3)csc21 9.47 µM
Nc1ccc(S(=O)(=O)Nc2nccc(/C=C/c3ccc(Br)s3)n2)cc1 9.47 µM
COc1cccc(-c2nc(CS(=O)(=O)CC(=O)NCCc3ccc(OC)c(OC)c3)c(C)o2)c1 18.9 µM
CCN(CC)S(=O)(=O)c1cccc(-c2n[nH]c(=S)n2/N=C/c2ccc(C(=O)OC)cc2)c1 10.6 µM
O=[N+]([O-])c1ccc(N=Cc2c(O)ccc3ccccc23)cc1 29.9 µM
S=c1[nH]nc(Nc2ccccc2)s1 23.8 µM
CC(C)OCCCNC(=O)CN1C(=O)/C(=C/c2ccccc2F)Oc2ccccc21 26.7 µM
CS(=O)(=O)C1=NN2C(=N)/C(=C\c3ccc(OCCOc4ccccc4)cc3)C(=O)N=C2S1 26.7 µM
O=C(CSc1ccccc1)Nc1cccc(S(=O)(=O)N2CCOCC2)c1 23.8 µM
CC(=O)c1c(C)c[nH]c1C 3.36 µM
O=C(CSc1cccc[n+]1[O-])c1ccc(-c2ccccc2)cc1 23.8 µM
